# Compound activity from PubChem BioAssay.
# HEK293 tox = cytotoxic compounds in HEK 293 cells; Potency, µM (titrated, usually from 115 µM), for inactives: at the top dose activity change, negative = cytotoxicity, most hits filed as inhibitors; HEK 293 viability, ATP luminescence (CellTiter-Glo), 48-72 h; AID 1345083; 6.6% of 94,000 active; note: % is set by controls: 0 for no effect and ±100 for the full control effect; nearly all actives have a fitted effect of over 60% in size
#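 Cells seeded first (HEK 293, 250 cells/well), then compound added by pintool. Incubation ran 48 or 72 hr at 37 degree Celsius. CellTiter-Glo was added and luminescence imaged after 10 min at room temperature.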
# 3T3 cytotox = NIH 3T3 cell cytotoxicity; Potency, µM (series often up to 96.7 µM), for inactives: top-dose activity change, negative = cytotoxicity, hits mostly inhibitors; 4.3% of 94,000 active; NIH 3T3 viability, CellTiter-Glo ATP luminescence, 48-72 h; note: % is set by controls: 0 for no effect and ±100 for the full control effect; nearly all actives have a fitted effect of over 55% in size
#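 ATP-dependent luminescence (CellTiter-Glo) served as the viability signal for NIH 3T3 cells treated with compound for 48 or 72 hr at 37 °C.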
# GPT2 inhibitor = blocks human glutamate pyruvate transaminase 2. Q8TD30. Recombinant GPT2, coupled pyruvate oxidase/HRP Amplex Red fluorescence. Potency, µM (top dose mostly 57.7 µM), for the others: at the top dose activity change, negative = inhibition, most hits filed as inhibitors. 0.25% of 100,000 active; note: % is set by controls: 0 for no effect and ±100 for the full control effect; nearly all actives have a fitted effect of over 60% in size
#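 Inhibition is scored from Amplex Red fluorescence generated when pyruvate oxidase and HRP act on pyruvate released by GPT2. Reactions contain 10ng/uL enzyme, 250uM a-KG and 2mM L-alanine and run 30 min at room temperature.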
# NPR1 antag = human Npr1 receptor antagonism; P16066; HEK293 hNpr1 GloSensor cGMP, ANP-stimulated luminescence; Potency, µM (series often up to 46.3 µM), for the others: at the highest dose activity change, negative = inhibition, usual class: inhibitors; 1.6% of 76,000 active; calls by dose curve; note: % is set by controls: 0 for no effect and ±100 for the full control effect; nearly all actives have a fitted effect of over 60% in size
#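 HEK293 cells stably expressing human Npr1 and cGMP GloSensor pGS-40F, loaded 2 h with 2% GloSensor reagent, given compound 30 min at room temperature. Luminescence read before and 20 min after 0.1 nM hNppA.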
# FLuc inh = blocks purified firefly luciferase enzyme activity | P08659 | purified P. pyralis luciferase, luminescence, biochemical | Potency, µM (doses to about 115 µM), most hits filed as inhibitors | 2.5% of 76,000 active | AID 1347043; note: % is set by controls: 0 for no effect and ±100 for the full control effect; nearly all actives have a fitted effect of over 65% in size
# Target sequence (P08659 whole entry, looked up): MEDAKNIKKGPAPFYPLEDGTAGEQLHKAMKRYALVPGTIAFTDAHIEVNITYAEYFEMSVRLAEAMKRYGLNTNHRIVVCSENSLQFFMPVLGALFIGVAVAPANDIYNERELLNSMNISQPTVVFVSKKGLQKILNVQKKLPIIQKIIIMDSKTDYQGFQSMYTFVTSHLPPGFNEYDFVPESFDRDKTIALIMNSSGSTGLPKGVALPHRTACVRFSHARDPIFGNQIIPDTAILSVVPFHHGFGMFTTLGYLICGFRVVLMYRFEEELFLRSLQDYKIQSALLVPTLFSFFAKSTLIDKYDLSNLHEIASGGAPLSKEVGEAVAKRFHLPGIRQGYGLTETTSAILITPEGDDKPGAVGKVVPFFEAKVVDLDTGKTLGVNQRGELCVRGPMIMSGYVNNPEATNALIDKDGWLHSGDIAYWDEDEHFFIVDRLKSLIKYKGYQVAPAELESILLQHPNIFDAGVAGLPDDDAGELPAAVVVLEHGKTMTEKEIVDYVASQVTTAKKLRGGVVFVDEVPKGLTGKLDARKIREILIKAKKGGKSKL
#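 Luminescence read by CCD imager after adding enzyme (10nM final) to wells holding compound, titrated in qHTS. Substrates 10uM each D-luciferin and ATP; buffer 50mM Tris acetate pH 7.5, 10mM Mg acetate, Tween-20, BSA.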
# NPR1 antag cnf = hNpr1 antagonism, confirmation assay; shares compounds with NPR1 antag; HEK293 hNpr1 cGMP GloSensor luminescence, ANP-stimulated; 76% of 1,400 active; Potency, µM (doses to about 57.6 µM), for inactives: top-dose activity change, negative = inhibition, most hits filed as inhibitors; calls by dose curve; note: nearly all actives have a fitted effect of over 70% in size
# Npr2 selectivity = hNpr2 antagonism, selectivity versus Npr1 | AID 1347046 | 67% of 1,400 active | HEK293 hNpr2 GloSensor cGMP luminescence, CNP-stimulated | Potency, µM (doses to about 57.6 µM), inactives show top-dose activity change, negative = inhibition, actives largely listed as inhibitors | shares compounds with NPR1 antag; calls by dose curve; note: nearly all actives have a fitted effect of over 70% in size
# FLuc counter = counter-screen for Npr1 antagonists: firefly luciferase inhibitors | Potency, µM (highest dose often 57.6 µM), for the others: top-dose activity change, negative = inhibition, actives largely listed as inhibitors | AID 1347047 | 0.7% of 1,400 active | shares compounds with NPR1 antag | purified FLuc enzyme, luminescence, Km substrate; note: 0% is about no effect
# GloSensor ctrl = reduces cGMP signal in GloSensor control cells; HEK293 GloSensor cGMP, SNP-stimulated, luminescence; 69% of 1,400 active; Potency, µM (titrated, usually from 57.6 µM), without a hit: at the top dose activity change, negative = inhibition, hits mostly inhibitors; AID 1347051; shares compounds with NPR1 antag; calls by dose curve; note: % is set by controls: 0 for no effect and ±100 for the full control effect; nearly all actives have a fitted effect of over 70% in size
# * = called active by the depositor; i = inactive; ? = inconclusive; · = no result shown; [ ] = another dose, or the depositor's remark. This is a sample that favours compounds with a hit; in the whole collection about 10% have one here. Unless noted, calls come from the whole dose curve; as a rule, active = well fitted curve in the direction sought with a large enough effect; inconclusive = small, poorly fitted or top-dose-only effect, or another doubt; inactive = no such curve, though single readings can be large; an effect the other way counts as inactive or inconclusive. Potency is the fitted concentration of half-maximal effect.
SMILES,HEK293 tox,3T3 cytotox,GPT2 inhibitor,NPR1 antag,FLuc inh,NPR1 antag cnf,Npr2 selectivity,FLuc counter,GloSensor ctrl
Cc1ccc(C(=O)N2CCC(Cc3nc(-c4ccccc4)no3)CC2)s1,32µM*,?,3%,6.3µM*,i,7.7µM*,9.7µM*,1%,8.6µM*
COc1cccc(-c2noc(CC3CCN(C(=O)c4ccc(C)cc4)CC3)n2)c1,?,?,1%,3.5µM*,i,4.8µM*,5.4µM*,2%,4.3µM*
O=C(NCc1cccs1)c1ccc(CN2C(=O)NC3(CCOCC3)C2=O)cc1,-2%,-18%,-1%,14%,i,·,·,·,·
COc1ccc(C(=O)NC[C@H]2O[C@H](Cc3cc(-c4ccccc4)on3)CC[C@@H]2O)cc1,-29%[172 µM],?,0%[88.5 µM],-15%[70.6 µM],i,·,·,·,·
Cn1cc(CN2CCc3c([nH]n(CCO)c3=O)C2)c(-c2ccccc2)n1,1%,-11%,-18%,9%,i,·,·,·,·
OCC1CN(c2ccncn2)CC12CCN(Cc1cc(F)c(F)c(F)c1)CC2 (centres undefined),?,-38%,-1%,?,i,?,-28%,-1%,-28%
CCN(CC)C(=O)C[C@@H]1CCNC[C@@H]1Cc1cc(-c2ccccc2)on1,?,?,0%[88.5 µM],-1%[70.6 µM],i,·,·,·,·
COc1ccc(CCC(=O)N2CCC(Cc3nc(-c4ccc(OC)cc4)no3)CC2)cc1,?,?,i,11µM*,i,17µM*,17µM*,0%,12µM*
C=CCOC(=O)C1=C(C)N=C2SC=C(CC(=O)N3CCCC3)N2C1c1ccccc1Cl (centres undefined),?,-13%,i,13µM*,i,24µM*,24µM*,-2%,?
O=C(NCc1cccc(C(F)(F)F)c1)c1ccc2nnc(-c3ccoc3)n2c1,?,?,i,·,·,·,·,·,·
COc1cccc(CCC(=O)N2CCC(Cc3nc(-c4cccc(OC)c4)no3)CC2)c1,?,?,4%,16µM*,i,22µM*,22µM*,1%,17µM*
CNC(=O)c1cc(C2CC2)nc2c1c(C1CCCN(C(=O)C3CC3)C1)nn2C (centres undefined),-7%,-31%,·,·,·,·,·,·,·
Cc1ccccc1CN1CC[C@@H]2OCC(=O)N(C(C)C)[C@H]2CC1,?,-24%[138 µM],-11%[88.5 µM],7.9µM*,i,7.9µM*,13µM*,3%[86.2 µM],6.3µM*
COc1cccc(N2CCN(C(=O)c3cc4n(n3)CC(c3ccc(Cl)cc3)OC4)CC2)c1 (centres undefined),?,?,3%,16µM*,i,27µM*,?,-4%,?
Cc1ncc(S(C)(=O)=O)c(NCCCNc2cccnc2)n1,i,1%,-13%,3%,i,·,·,·,·
O=C(NCc1ccncc1)c1ccc(Cn2ccn3nc4c(c3c2=O)CCCC4)cc1,?,?,i,-16%,i,·,·,·,·
COc1ccc(NC(=O)c2ccc3c(c2)NC(C)(COc2ccccc2)CO3)cc1OC (centres undefined),?,?,2%[88.5 µM],-17%[70.6 µM],i,·,·,·,·
